Each structure is given as a SMILES string. Values joined by “and” are separate entries in the source; they are usually repeats but may differ in a detail not shown here. Equal entries are not always repeated. Results filed as inconclusive are left out. Unmarked numbers belong to inactive results. Active and inactive are the calls of the source. The call rests on the fitted dose curve; in most records, active means well fitted curve in the direction sought with a large enough effect; inconclusive means small, poorly fitted or top-dose-only effect, or another doubt; inactive means no such curve, though single readings can be large or run the other way.
On the % scale 0 is the no-effect control and ±100 the full control effect; potency means the concentration at half of the fitted maximal effect.

This test in a line: qHTS Assay for Identifying Gametocytocidal Compounds (AID 743244).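 On max response: actives lower the fluorescent signal which means gametocytes are killed.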 To be noted: P. falciparum 3D7 stage III-V gametocytes, alamarBlue, 72 h; max response: active compounds read low. The source says: Malaria cases and deaths have dropped 50% in 29 countries since 2000 due to the combined effects of long-lasting insecticidal bednets, indoor residual spraying, and artemisinin-based combination therapies (ACTs). This success has raised hopes for malaria eradication and consequently stimulated interest in developing new reagents that block gametocyte transmission such as novel and safe gametocytocidal drugs. However, previous drug development efforts have focused primarily on the asexual parasites that cause symptoms, but not malaria transmission. Consequently, patients can remain infectious for weeks after the clearance of asexual parasites and clinical symptoms. To be transmitted from person to person via a mosquito, the parasites must switch from asexual to sexual development and produce male and female gametocytes. Malaria gametocytes consist of five stages (I, II, III, IV and V). The late stage gametocytes (III, IV and V) are difficult to be cultured in vitro and the long lifespan of mature gametocytes allows them being transmitted from host to mosquitoes unless they are completely eliminated by gametocytocidal agents. To identify gametocytocidal compounds which are capable of killing late stage P. falciparum gametocytes, a high throughput gametocyte viability assay was employed. This assay uses oxidoreduction indicator, alamarBlue, as a general measure of metabolic activity of gametocytes. Within live cells, the nonfluorescent resazurin is reduced to resorufin, a bright red fluorescence dye. Fluorescence decreases upon treatment of gametocytocidal compounds. P. falciparum gametocyte (3D7 strain) was used in this study.
The 1536-well gametocycidal viability assay was based on the previous method of Tanaka et al. Stage III-V gametocytes were tested against three compound libraries, including 4265 compounds from NCGC pharmaceutical collection, 400 from Malaria Box library, and 550 from an internal collection of kinase inhibitors. Briefly, 2.5 ul/well incomplete medium was dispensed into each well of 1,536-well plates using the Multidrop Combi followed by 23 nl compound transferring using the NX-TR Pintool (WAKO Scientific Solutions, San Diego, CA). Then, 2.5 ul/well of gametocytes was dispensed with a seeding density of 20,000 cells/well using the Multidrop Combi. The assay plates were incubated for 72 h at 37C with 5% CO2. After addition of 5 ul/well of 2X AlamarBlue dye (Life Technologies, cat. no. DAL1100), the plates were incubated for 24 h at 37C with 5% CO2 and then were read in a fluorescence detection mode (Ex = 525 nm, Em = 598 nm) on a ViewLux plate reader (PerkinElmer).
For orientation: In qHTS, concentration-response curves come from the screen itself.
Consider `CO[C@@H]1[C@@H](O[C@@H]2O[C@H](C)[C@@H](O[C@H]3C[C@@](C)(O)[C@@H](O)[C@H](C)O3)[C@H](N(C)C)[C@H]2O)[C@@H](CC=O)C[C@@H](C)[C@@H](O[C@@H]2CC[C@H](N(C)C)[C@@H](C)O2)/C=C/C=C/C[C@@H](C)OC(=O)C[C@H]1O`, for which the max response is 23.5%.

Take `CC[N+](CC)(CC)CCC(O)(c1ccccc1)C1CCCCC1` (stereo not given): the max response is 4.48%.

For `CC(=O)OC(C)OC(=O)C(C)c1ccc(-c2ccccc2)c(F)c1` (stereo not given), the max response is -5.75% and -9.98%.

Turning to `O=C(O)C[C@H](O)C[C@H](O)/C=C/c1c(C2CC2)nc2ccccc2c1-c1ccc(F)cc1`, the max response is 4.27%.

As to `Cc1ccccc1OCC(O)CNCCOc1ccc(C(N)=O)cc1` (stereo not given), the max response was 6.36%.

For the compound `CCC(=O)NCCC1CCc2ccc3c(c21)CCO3` (stereo not given), the max response is 12.4%.

For the compound `OC[C@H]1O[C@@H](n2cnc3c2NC=NC[C@H]3O)C[C@@H]1O`, the max response is -6.17%.

For `Cc1c(C)c2c(c(C)c1O)CC[C@@](C)(CCC[C@H](C)CCC[C@H](C)CCCC(C)C)O2`, the max response is 1.54% and 7.72%.

For the compound `O=C(Nc1ccc(Br)cc1)c1cc(Br)c(Br)s1`, the max response is 1.98%.

As to `COc1ccc(C[C@@H](C)NC[C@H](O)c2ccc(O)c(NC=O)c2)cc1`, the max response is 19.6%.

Regarding `Nc1ccn([C@H]2CS[C@@H](CO)O2)c(=O)n1`, the max response is 6.99% and 7.67%.

In the case of `O=C(O)C1CCCN1` (stereo not given), the max response is 5.42%.

For `C[C@H](CCC(=O)O)[C@H]1CC[C@H]2[C@@H]3[C@H](O)C[C@@H]4C[C@H](O)CC[C@]4(C)[C@H]3CC[C@]12C`, the max response was 11%.

For `O=C1CSC2(CCN(CCCN3c4ccccc4Sc4ccc(Cl)cc43)CC2)N1`, the max response is -3.9%.

As to `C=CCSSSCC=C`, the max response was -8.99%.

Regarding `CNC1CCN(C(Cc2cccc(-c3ccncc3)c2)C(=O)c2sc3c(F)ccc(F)c3c2Cl)CC1` (stereo not given), the Potency was 9.35 µM (active).

As for `O=C1C(=O)c2ncccc2-c2cccnc21`, the Potency is 0.148 µM (active).

As to `CC(C)(C)C(=O)OCOC(=O)[C@@H]1N2C(=O)[C@@H](N=CN3CCCCCC3)[C@H]2SC1(C)C`, the max response is 2.95%.

For the compound `CNc1cc(OC)c(C(=O)N[C@H]2CCN(Cc3ccccc3)[C@H]2C)cc1Cl`, the max response was -16.8%.

With `Nc1ncnc2c1ncn2[C@@H]1O[C@H](COP(=O)(O)OP(=O)(O)OP(=O)(O)O)[C@@H](O)[C@H]1O`, the max response was -2.1%.

Regarding `CCOc1cc2ncc(C#N)c(Nc3ccc(OCc4ccccn4)c(Cl)c3)c2cc1NC(=O)/C=C/CN(C)C`, the Potency was 23.5 µM (active).

Turning to `C[C@]12CCC(=O)C=C1CC[C@@H]1[C@@H]2[C@@H](O)C[C@@]2(C)[C@H]1CC[C@]2(O)C(=O)COP(=O)(O)O`, the max response was -12.2%.

Take `CC(=O)N(CC(C)C(=O)O)c1c(I)cc(I)c(N)c1I` (stereo not given): the max response was 4.12%.

As for `CC(=O)N[C@@H](CC(=O)N[C@@H](CCC(=O)O)C(=O)O)C(=O)O`, the max response is -4.86%.

Consider `C[C@]12C=CC(=O)C=C1CC[C@@H]1[C@@H]2[C@@H](O)C[C@@]2(C)[C@H]1CC[C@]2(O)C(=O)COC(=O)CCC(=O)O`, for which the max response was -8.44%.

Turning to `NCc1ccccc1CC(=O)N[C@@H]1C(=O)N2C(C(=O)O)=C(CSc3nnnn3CC(=O)O)CS[C@H]12`, the max response is 5.62%.

Take `CCC(=O)NS(=O)(=O)c1ccc(-c2c(-c3ccccc3)noc2C)cc1`: the max response is 39.9%.

Take `CCCCCCCCCCCCCCCC(=O)OCC(COC(=O)CCCCCCCCCCCCCCC)OC(=O)CCCCCCCCCCCCCCC`: the max response was 4.37%.

Turning to `CCCCCCCCCCCCCCCCCCOP(=O)([O-])OC1CC[N+](C)(C)CC1`, the max response was 13.1%.

As to `CN1C(=O)CN2CCc3ccccc3C2c2cc(Cl)ccc21` (stereo not given), the max response is 0.102%.

Regarding `O=S(=O)(O)c1ccc2c(N=Nc3ccc(S(=O)(=O)O)c4ccccc34)c(O)c(S(=O)(=O)O)cc2c1`, the max response is 11.5%.

For `CO[C@H]1C[C@H](O[C@H]2[C@H](C)[C@@H](O[C@@H]3O[C@H](C)C[C@H](N(C)C)[C@H]3OC(C)=O)[C@@H](C)C[C@]3(CO3)C(=O)[C@H](C)[C@@H](OC(C)=O)[C@@H](C)[C@@H](C)OC(=O)[C@@H]2C)O[C@@H](C)[C@@H]1OC(C)=O`, the max response is 7.91%.

On to `Nc1nc(N)c2nc(CNc3ccc(C(=O)N[C@@H](CCC(=O)O)C(=O)O)cc3)cnc2n1`, for which the max response is 13.9%.

As to `COC(=O)C1=C(C#N)NC(C)=C(C(=O)OC(C)C)C1c1cccc([N+](=O)[O-])c1` (stereo not given), the max response was 13.2%.

Regarding `CC1=C(/C=C/C(C)=C/C=C/C(C)=C/C=C/C=C(C)/C=C/C=C(C)/C=C/C2=C(C)CCCC2(C)C)C(C)(C)CCC1`, the max response is -12%.

For `CC[N+](C)(C)Cc1ccccc1Br`, the max response was 2.98%.

`CO/N=C(\C(=O)N[C@@H]1C(=O)N2C(C(=O)O)=C(CSc3cnns3)CS[C@H]12)c1csc(N)n1`: the max response was 2.82%.

Consider `CCCC(=O)Nc1ncnc2c1ncn2[C@@H]1O[C@@H]2COP(=O)(O)O[C@H]2[C@H]1OC(=O)CCC`, for which the max response was -2.66%.

Regarding `CN1Cc2c(N)cccc2C(c2ccccc2)C1` (stereo not given), the max response is 14.6% and -4.23%.

Take `CC[C@H]1OC(=O)[C@H](C)[C@@H](O[C@H]2C[C@@](C)(OC)[C@@H](O)[C@H](C)O2)[C@H](C)[C@@H](O[C@@H]2O[C@H](C)C[C@H](N(C)C)[C@H]2O)[C@](C)(O)C[C@@H](C)/C(=N\OCOCCOC)[C@H](C)[C@@H](O)[C@]1(C)O`: the max response is -7.41% and 9.46%.

(Values after PubChem BioAssay (NCATS).)
